# High-throughput results as filed in PubChem.
# In the library only some 3.5% were active in any assay of this set; here they are far more common.
# UGM FP inh – inhibitors of M. tuberculosis UDP-galactopyranose mutase; P9WIQ1; purified UGM, fluorescence polarization probe displacement; inhibition, % at 10 µM; 320,000 compounds, 0.06% hits; AID 504406; in the data active = inhibition above about 10%, passing the limit was not always enough
# FBA Mtb inh – inhibitors of M. tuberculosis fructose-bisphosphate aldolase; inhibition, % at 1 µM; purified M. tuberculosis FBA, fluorescence read-out; 360,000 compounds, 2.3% hits; in the data active = inhibition above about 27%
# Rv3671c inh – Rv3671c (M. tuberculosis) protease inhibition; 320,000 compounds, 0.048% hits; inhibition, % at 5.96 µM; P9WHR9; in the data active = inhibition above about 38%;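 also: extracellular domain of Rv3671c used as enzyme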
# Target sequence (P9WHR9 whole entry, looked up, the tested form may be a part): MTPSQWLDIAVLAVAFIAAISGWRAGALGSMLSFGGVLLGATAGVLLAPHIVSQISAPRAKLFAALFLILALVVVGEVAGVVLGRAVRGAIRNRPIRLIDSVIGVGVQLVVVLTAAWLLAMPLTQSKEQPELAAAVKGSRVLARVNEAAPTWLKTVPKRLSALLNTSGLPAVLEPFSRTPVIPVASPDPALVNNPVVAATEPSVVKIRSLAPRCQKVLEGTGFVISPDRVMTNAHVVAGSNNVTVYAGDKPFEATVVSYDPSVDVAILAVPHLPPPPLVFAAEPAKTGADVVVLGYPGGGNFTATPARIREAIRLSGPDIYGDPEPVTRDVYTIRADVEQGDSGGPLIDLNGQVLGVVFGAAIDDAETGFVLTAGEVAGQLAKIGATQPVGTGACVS
# GDH-TPI counter – counter-screen for M. tuberculosis FBA inhibitors: GDH-TPI coupled enzymes; GDH-TPI coupled enzyme counterscreen, NADH absorbance; inhibition, % at 4.8 µM; 360,000 compounds, 1.2% hits; AID 588335; in the data active = inhibition above about 30%
# Hits are given with their value; i = inactive; nt = no result given; + = active, no number.
SMILES,UGM FP inh,FBA Mtb inh,Rv3671c inh,GDH-TPI counter
Cc1c(Br)c(O)c(Br)c(O)c1/C=N/n1c(-c2ccccc2)n[nH]c1=S,i,i,i,i
N#Cc1c(-c2ccccc2)cc(C2CC2)nc1N,i,i,i,i
CN(C)c1ccc(/C=N/NC(=O)c2cccc(N3CCCC3=O)c2)cc1,i,i,i,45.8
COc1ccc(CNC(=O)Nc2ccc3c(c2)c(=O)n(C)n3Cc2cccc(C(F)(F)F)c2)cc1,nt,127.7,nt,i
COc1ccc(NC(=O)NCCCCc2ccccc2)cc1OC,i,i,i,i
CCOCc1c(C(=O)N2CCN(CC(=O)Nc3ccc(F)cc3)CC2)oc2ccccc12,nt,i,nt,i
CC(C)Oc1ccc(F)cc1-c1cc(C(=O)N2CCc3ccccc3C2)[nH]n1,nt,i,nt,i
Cc1c(C#N)c(=O)oc2ccc3ccccc3c12,i,115.1,i,i
Cc1ccc(C2=N/C(=C\N3CCCCC3)C(=O)O2)cc1,i,i,i,62.1
COc1cc2[nH]c3c(N4CCN(c5ccc(Cl)cc5)CC4)ncnc3c2cc1OC,i,i,38,i
O=C(CCCn1c(SCc2cc(=O)n3ccccc3n2)nc2ccccc2c1=O)NCC1CCCO1 (centres undefined),i,i,i,33
COC(=O)C1=CO[C@H](C)[C@H]2CN3CC[C@@]4(C(=O)Nc5ccccc54)[C@@H]3C[C@H]12,i,i,i,i
CC1(C)CC(=O)c2sc(NS(=O)(=O)c3ccccc3)nc2C1,i,i,i,i
COC(=O)C(NC(=O)c1ccccc1)=C1C=C(C)OC(C)=C1,i,i,i,30.8
CCOc1ccc(CCNC(=O)Cn2cccc2C(=O)c2ccccc2C)cc1OCC,i,i,i,i
Cc1noc(/C=C/N(C)C)c1S(=O)(=O)N1CCCC(C(=O)NCc2cccs2)C1 (centres undefined),i,i,i,38
COc1ccccc1OCCN1C(=O)S/C(=C\c2ccco2)C1=O,i,i,i,34
C[C@H]1CN([C@@H](C)CO)C(=O)CCCn2nncc2CO[C@H]1CN(C)C(=O)Nc1cccc(Oc2ccccn2)c1,nt,i,nt,i
CN(CC(=O)Nc1ccccc1C(F)(F)F)C(=O)Cc1ccc(S(=O)(=O)N2CCOCC2)s1,i,i,i,i
COc1ccc(/C(C)=N/NC(=O)c2ccc(N(C)C)cc2)cc1,i,i,i,35
CCN(CC)CCNC(=O)c1cn(CCOC)c(=O)c2c1c1ccccc1n2C,i,i,i,i
CC1CCCN(C(=O)COc2ccc(Nc3ccccc3)cc2)C1 (centres undefined),i,i,i,i
CC1(C)CC(=O)c2cnc(NC(=O)Cc3ccc(Cl)cc3)nc2C1,i,i,i,i
COc1cccc(-c2c(NC(C)=O)n(C)c3ccccc3c2=O)c1,i,i,i,i
Cc1nn(-c2ccccc2)cc1/C=N/NC(N)=S,i,i,i,i
SMILES,UGM FP inh,FBA Mtb inh,Rv3671c inh,GDH-TPI counter
OC[C@@H]1CN(Cc2ccc(Cl)cc2)C[C@H](n2cnc3c(Nc4ccccc4)ncnc32)O1,nt,i,nt,i
O=C(COC(=O)/C=C/c1ccc(F)cc1)NC1CCCC1,nt,i,nt,i
CCN(CC(=O)Nc1ccccc1OC)Cc1csc(CC(=O)Nc2ccc(C)cc2)n1,i,i,i,i
O=C1CC(c2ccccc2)CC(O)=C1C=Nc1ccc(Cl)cc1 (centres undefined),i,i,i,i
C(=N\N1CCOCC1)/c1nc(-c2ccccc2)n2ccccc12,i,i,i,34
COc1ccc(-c2nc3ccccc3s2)cc1O,i,i,i,36
O=C(O)Cn1cc(C(=O)c2ccco2)c2ccccc21,i,i,i,32
Oc1[nH]c2ccc(Br)cc2c1N=NC(=S)NCC1CCCO1 (centres undefined),i,i,i,36
O=C1c2ccccc2NC(c2ccc(O)c(O)c2)N1c1ccccc1Cl (centres undefined),i,i,i,41
O=C1CCCC(O)=C1C=Nc1ccc(O)cc1,i,i,i,35
COc1ccc(C2=NS(=O)(=O)N(C)C(C(=O)N3CCC(C)CC3)=C2)cc1,i,i,i,31
COc1cccc(NC(=O)N(C)C[C@H]2OCc3cn(nn3)CCCC(=O)N([C@@H](C)CO)C[C@@H]2C)c1,nt,i,nt,i
COc1ccc(NC(=O)C(=O)c2cn(CC(=O)N3CCOCC3)c3ccccc23)cc1OC,i,i,i,33
COc1ccccc1NC(=O)Cn1c(C)nc2c(sc(=S)n2Cc2ccco2)c1=O,i,i,i,32
Cc1ccc(S(=O)(=O)N2[C@@H](c3ccc(Cl)cc3)C(C(=O)OC(C)(C)C)=CC[C@H]2c2ccc(Cl)c(Cl)c2)cc1,nt,i,nt,nt
CCOC(=O)c1nn(-c2ccccc2)c(C#N)c1N,i,+,i,i
COc1cc(-c2cc(C(=O)Nc3c(Cl)cc(Cl)cc3Cl)c3ccccc3n2)cc(OC)c1OC,i,i,i,i
CCN1C(=O)S/C(=C/c2ccsc2)C1=O,i,i,i,38.8
Nc1nnc(CC(=O)N/N=C/c2ccc(-c3cccc(C(=O)O)c3)o2)s1,i,i,i,46
CCCCCn1nc(-c2ccccc2)c2nc3ccccc3nc21,38,i,i,i
COc1ccc(OC)c(C(=O)c2c(C)oc3cc([N+](=O)[O-])c(O)c([N+](=O)[O-])c23)c1,i,i,i,36
COc1cccc(C=C2SC(=S)NC2=O)c1,nt,i,nt,31
Cn1nc(C(=O)Nc2nc3ccc(S(C)(=O)=O)cc3s2)ccc1=O,i,i,i,61
CCCCOc1ccc(C(=O)N/C(=C/C=C/c2ccccc2)C(=O)NCCCO)cc1,i,i,i,i
O=C1NC(=Nc2ccccc2)S/C1=C\c1ccccc1,i,i,i,33
SMILES,UGM FP inh,FBA Mtb inh,Rv3671c inh,GDH-TPI counter
C=CCn1c(O)c(C=Nc2c(C)n(C)n(-c3ccccc3)c2=O)c(=O)[nH]c1=O,i,i,i,i
COc1ccc(S(=O)(=O)NCCC(=O)Nc2ccc(C)cc2)cc1,i,i,i,i
NC(=O)c1nc(C2CCCCC2)nc2c1[nH]c(=O)n2-c1ccc(F)cc1,i,i,i,i
COC(=O)CC(c1ccc(OC)c(OC)c1)c1ccc(OC)c(OC)c1,i,i,i,i
CCOC(=O)c1ccc(NC(=O)c2ccc3c(c2)C(=O)N(Cc2cccnc2)C3=O)cc1,i,i,i,i
COCCC(=O)N1CCC(Oc2ccc(C(=O)N3C[C@H]4CC[C@H]3C4)cc2)CC1,i,i,i,i
CC1(c2cccc(Br)c2)NC(=O)N(CC(=O)Nc2ccc3c(c2)OCCO3)C1=O (centres undefined),i,i,i,i
BrC(/C=N/Nc1nc(N2CCOCC2)nc(N2CCOCC2)n1)=C/c1ccccc1,i,i,i,40.7
COc1ccc(N=Nc2nc(-c3ccccc3)c(-c3ccccc3)[nH]2)cc1,nt,i,i,i
COc1ccc(-c2cc(C)no2)cc1S(=O)(=O)Nc1ccccc1,i,139.2,i,i
N#CC(C(=O)Nc1ccc(Cl)c(Cl)c1)=C1Nc2ccccc2N1,i,i,i,32.5
O=C(/C=C/c1cc(Br)ccc1O)c1ccco1,i,i,i,i
Cc1cc(C)cc(NC(=S)N2CCN(S(=O)(=O)c3ccccc3)CC2)c1,i,i,nt,i
COc1ccccc1-c1cc(C(=O)N/N=C/c2ccc(C)o2)c2ccccc2n1,nt,i,nt,49
COC(=O)c1ccc(OC(=O)CCc2cc(OC)c(OC)c(OC)c2)cc1,i,i,i,i
COc1ccc(NS(=O)(=O)NC(=O)c2c[nH]c3ccccc23)cc1,i,i,i,i
COc1ccccc1/C=N/N1C(=O)c2cccc3cccc(c23)C1=O,i,i,i,34
